PubChem BioAssay (NCATS)
Results filed as inconclusive are left out. The source made the active and inactive calls. The call rests on the fitted dose curve; in most records, active means well fitted curve in the direction sought with a large enough effect; inconclusive means small, poorly fitted or top-dose-only effect, or another doubt; inactive means no such curve, though single readings can be large; an effect the other way counts as inactive or inconclusive.

Experiments:
[1] = qHTS of pediatric cancer cell lines to identify multiple opportunities for drug repurposing: Confirmatory screen for BT-37 cells (AID 1347117); further: potency means the concentration at half of the fitted maximal effect;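 further: viability measured after 48 h of compound exposure; nearly all actives have a fitted effect of over 55% in size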
Procedure, shortened: (§1)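 Viability after 48 h compound treatment at 37C, 500-1,000 cells/well, read as ATP luminescence with CellTiter-Glo. Primary screens used 11-point (MIPE, 0.78 nM-46 µM) or 8-point (NPC, 0.59 nM-46 µM) final concentrations; follow-up screens used 11-point dilutions.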

[2] = qHTS of pediatric cancer cell lines to identify multiple opportunities for drug repurposing: Confirmatory screen for TC32 cells (AID 1347118);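 further: cells exposed to compound for 48 h before the read; nearly all actives have a fitted effect of over 65% in size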; further: potency means the concentration at half of the fitted maximal effect
Procedure, shortened: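 Luminescent ATP read-out (CellTiter-Glo) of metabolically active TC32 cells after 48 h exposure. Concentration-response curves came from 11-point (MIPE, 0.78 nM–46 µM) or 8-point (NPC, 0.59 nM–46 µM) primary titrations; follow-up used 11 points.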

[3] = qHTS of pediatric cancer cell lines to identify multiple opportunities for drug repurposing: Confirmatory screen for MG 63 (6-TG R) cells (AID 1347119); further: nearly all actives have a fitted effect of over 55% in size; further: potency means the concentration at half of the fitted maximal effect
Procedure, shortened: as §1

[4] = qHTS of pediatric cancer cell lines to identify multiple opportunities for drug repurposing: Confirmatory screen for control Hh wild type fibroblast cells (AID 1347121); further: nearly all actives have a fitted effect of over 70% in size; further: potency means the concentration at half of the fitted maximal effect
Procedure, shortened: as §1

[5] = qHTS of pediatric cancer cell lines to identify multiple opportunities for drug repurposing: Confirmatory screen for Saos-2 cells (AID 1347127); further: nearly all actives have a fitted effect of over 60% in size; further: potency means the concentration at half of the fitted maximal effect
Procedure, shortened: as §1

[6] = qHTS of pediatric cancer cell lines to identify multiple opportunities for drug repurposing: Confirmatory screen for OHS-50 cells (AID 1347128);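 further: compound exposure lasted 48 h at 37 degrees C; nearly all actives have a fitted effect of over 55% in size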; further: potency means the concentration at half of the fitted maximal effect
Procedure, shortened: as §1

[7] = tested on: Zika virus NS2B-NS3 protease; test: Primary screen GU AMC qHTS for Zika virus inhibitors (AID 1347154); further: nearly all actives have a fitted effect of over 70% in size; further: potency means the concentration at half of the fitted maximal effect
Procedure, shortened: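 Unlinked Zika NS2B hydrophilic domain–NS3 protease complex at 25 nM in 10 mM Tris-HCl pH 8.0, 0.01% Tween 20, with an AMC peptide substrate. Fluorescence change (340/450 nm) over 15 min at room temperature, normalized to controls, fitted to 4-parameter Hill.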

[8] = qHTS of pediatric cancer cell lines to identify multiple opportunities for drug repurposing: Confirmatory screen for U-2 OS cells (AID 1347122); further: nearly all actives have a fitted effect of over 65% in size; further: potency means the concentration at half of the fitted maximal effect
Procedure, shortened: as §1

[9] = qHTS of pediatric cancer cell lines to identify multiple opportunities for drug repurposing: Confirmatory screen for Rh41 cells (AID 1347123);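 further: 48 h compound exposure; nearly all actives have a fitted effect of over 60% in size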; further: potency means the concentration at half of the fitted maximal effect
Procedure, shortened: as §1

[10] = qHTS of pediatric cancer cell lines to identify multiple opportunities for drug repurposing: Confirmatory screen for RD cells (AID 1347124);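 further: cells exposed to compound for 48 h before viability readout; nearly all actives have a fitted effect of over 65% in size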; further: potency means the concentration at half of the fitted maximal effect
Procedure, shortened: as §1

[11] = qHTS of pediatric cancer cell lines to identify multiple opportunities for drug repurposing: Confirmatory screen for SK-N-SH cells (AID 1347129);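 further: cells exposed to compound for 48 h before viability read; nearly all actives have a fitted effect of over 60% in size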; further: potency means the concentration at half of the fitted maximal effect
Procedure, shortened: as §1

Furin (Homo sapiens) = Furin (Homo sapiens) (UniProt P09958); test: Furin counterscreen qHTS for Zika virus inhibitors (AID 1347149);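 further: purified recombinant full-length human furin enzyme at 5 nM; fluorescence gain from furin cutting a BOC-RVRR-AMC peptide substrate over 15 min; top concentration of the series differs between compounds; nearly all actives have a fitted effect of over 70% in size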
Chain of Furin (Homo sapiens) (P09958 whole entry, looked up): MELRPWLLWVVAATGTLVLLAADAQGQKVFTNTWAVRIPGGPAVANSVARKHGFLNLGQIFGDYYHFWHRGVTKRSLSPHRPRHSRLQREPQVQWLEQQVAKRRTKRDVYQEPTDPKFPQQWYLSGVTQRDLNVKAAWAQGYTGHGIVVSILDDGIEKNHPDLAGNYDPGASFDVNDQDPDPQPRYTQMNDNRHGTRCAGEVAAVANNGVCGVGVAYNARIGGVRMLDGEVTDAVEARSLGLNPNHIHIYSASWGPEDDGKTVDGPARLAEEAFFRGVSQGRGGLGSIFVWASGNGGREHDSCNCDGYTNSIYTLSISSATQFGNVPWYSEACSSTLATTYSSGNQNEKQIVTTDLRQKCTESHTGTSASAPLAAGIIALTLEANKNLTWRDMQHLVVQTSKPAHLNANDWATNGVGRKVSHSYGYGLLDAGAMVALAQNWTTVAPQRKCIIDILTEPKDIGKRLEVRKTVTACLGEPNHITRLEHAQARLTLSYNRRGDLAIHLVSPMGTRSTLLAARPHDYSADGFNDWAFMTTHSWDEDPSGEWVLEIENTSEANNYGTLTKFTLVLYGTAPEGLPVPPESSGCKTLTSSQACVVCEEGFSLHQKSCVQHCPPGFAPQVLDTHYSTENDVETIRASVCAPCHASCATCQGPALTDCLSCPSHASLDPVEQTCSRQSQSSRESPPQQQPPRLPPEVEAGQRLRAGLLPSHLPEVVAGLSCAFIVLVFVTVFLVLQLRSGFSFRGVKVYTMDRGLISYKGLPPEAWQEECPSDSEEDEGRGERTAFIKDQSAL
Procedure, shortened: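 Fluorogenic cleavage of BOC-RVRR-AMC (2 microM final, Km ~15 µM) was monitored (ex 340, em 450 nm) at 37C after 15 min RT preincubation of 5 nM furin with compounds in HEPES pH 7.0 buffer with CaCl2 and Triton X-100. Percent inhibition was fitted to a 4-parameter Hill curve.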

[12] = Confirmatory screen GU Rhodamine qHTS for Zika virus inhibitors qHTS (AID 1347157); further: nearly all actives have a fitted effect of over 70% in size
Procedure, shortened: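 Buffer 10 mM Tris-HCl pH 8.0, 0.01% Tween 20. Unlinked protease 25 nM; compound preincubation 15 min, RT, protected from light. Substrate Rhod110, 1.5 microM; ~15% conversion in 15 min.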

[13] = molecular target: N-terminal Xaa-Pro-Lys N-methyltransferase 1 (Homo sapiens) (UniProt Q9BV86); test: qHTS Assay for Inhibitors of N-terminal methyltransferase 1 (NTMT1): LOPAC validation of the NTMT1 SAHH-coupled ThioGlo3 Assay (AID 1347143); further: potency means the concentration at half of the fitted maximal effect
Chain of N-terminal Xaa-Pro-Lys N-methyltransferase 1 (Homo sapiens) (Q9BV86 whole entry, looked up): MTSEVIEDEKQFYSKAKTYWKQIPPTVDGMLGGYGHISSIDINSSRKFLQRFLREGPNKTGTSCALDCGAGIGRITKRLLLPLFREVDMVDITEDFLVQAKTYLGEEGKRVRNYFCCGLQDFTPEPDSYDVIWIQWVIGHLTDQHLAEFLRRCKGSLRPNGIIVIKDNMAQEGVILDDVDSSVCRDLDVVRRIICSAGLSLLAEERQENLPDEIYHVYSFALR
Procedure, shortened: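 Recombinant human NTMT1 (125nM) was pre-incubated 1 min at room temperature with compounds over a concentration range, then a mix of 100uM SAM, 10uM SAHH and 15uM ThioGlo3 (concentrations in added reagent) was added. ThioGlo3 fluorescence (ex 340/em 450nm) after 30 min was normalized to the initial reading.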

[14] = tested on: Zika virus NS2B-NS3 protease (unlinked); test: Optimization of GU AMC qHTS for Zika virus inhibitors: Unlinked NS2B-NS3 protease assay (AID 1347151); further: series mostly up to about 52 µM; nearly all actives have a fitted effect of over 80% in size
Procedure, shortened: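 Fluorescence read-out (340 nm ex / 450 nm em) of AMC peptide cleavage, taken immediately and after 15 min at room temperature (~20% conversion). Enzyme was the unlinked NS2B–NS3 complex at 25 nM in Tris pH 8.0 buffer.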

[15] = tested on: Zika virus NS2B-NS3 protease (unlinked complex); test: Primary screen GU Rhodamine qHTS for Zika virus inhibitors: Unlinked NS2B-NS3 protease assay (AID 1347159); further: nearly all actives have a fitted effect of over 60% in size
Procedure, shortened: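 Percent inhibition derives from the 15-min fluorescence change (ex 480, em 540 nm), normalized to no-enzyme and no-inhibitor wells. Reactions contained 25 nM NS2B-NS3 complex and 1.5 microM substrate in 10 mM Tris-HCl pH 8.0.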

[16] = tested on: Zika virus NS2B-NS3 protease (linked construct); test: Primary screen NINDS Rhodamine qHTS for Zika virus inhibitors (AID 1347160); further: nearly all actives have a fitted effect of over 55% in size
Procedure, shortened: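 In 10 mM Tris-HCl pH 8.0 containing 0.01% Tween 20, linked NS2B-NS3 protease (25 nM final) is exposed to test compounds for 15 min. Cleavage of 1.5 microM Rhodamine110 substrate is tracked by fluorescence over 15 min.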

Measured: Potency

COc1cc2cc(c1Cl)N(C)C(=O)C[C@H](OC(=O)C(C)C)[C@]1(C)O[C@H]1[C@H](C)[C@@H]1C[C@@](O)(NC(=O)O1)[C@H](OC)C=CC=C(C)C2
active: [1] 1 nM | [2] 0.4 nM | [3] 1 nM | [5] 26100 nM | [6] 11.7 nM
inactive: [4] | [7]

CC=C(C)C(=O)N[C@@H](c1ccccc1)[C@@H](O)C(=O)O[C@H]1C[C@@]2(O)[C@@H](OC(=O)c3ccccc3)[C@@H]3[C@]4(OC(C)=O)CO[C@@H]4C[C@H](O)[C@@]3(C)C(=O)[C@H](OC(C)=O)C(=C1C)C2(C)C
inactive: [4] | [7]
active: [1] 52.2 nM | [3] 29.3 nM | [5] 41.4 nM | [6] 41.4 nM

O=[N+]([O-])c1c(Cl)c(Cl)cc(Cl)c1Cl
inactive: [3] | [4] | [8] | [9] | [10] | [11] | Furin (Homo sapiens) | [12]

O=C(Nc1ccncc1)C(=O)c1cn(Cc2ccc(Cl)cc2)c2ccccc12
active: [1] 827 nM | [2] 233 nM | [3] 369 nM | [8] 465 nM | [9] 465 nM | [10] 414 nM | [5] 585 nM | [6] 928 nM
inactive: [7]

CC[C@@]1(O)C(=O)OCc2c1cc1n(c2=O)Cc2cc3ccccc3nc2-1
active: [1] 36.9 nM | [2] 18.5 nM | [3] 73.7 nM | [8] 1040 nM | [9] 369 nM | [10] 465 nM | [5] 104 nM | [6] 147 nM | [11] 2090 nM | [13] 3550 nM | [7] 2120 nM

C[C@H]1CCCC=CC2C[C@H](O)C[C@@H]2[C@H](O)C=CC(=O)O1 (stereo partly specified)
inactive: [7]
active: [1] 92.8 nM | [2] 117 nM | [8] 208 nM | [9] 827 nM | [10] 329 nM | [6] 46.5 nM | [11] 132 nM

O=C(N[C@H]1CN2CCC1CC2)c1ccc(Cl)cc1
active: [2] 1650 nM | [10] 414 nM | [6] 10400 nM
inactive: [1] | [4] | [13] | [14] | [7] | [15] | [16]

Cc1c(C(=O)Nc2cccc(C(F)(F)F)c2)cc(-c2ccccc2)n1CCCN1CCOCC1
inactive: [15] | [16]
active: [1] 42700 nM | [8] 24000 nM | [9] 21400 nM | [6] 42700 nM

O=c1[nH]c2ccc(Cl)cc2c(N[C@@H]2CN3CCC2CC3)c1-c1nc2ccccc2[nH]1
inactive: [7] | [16]
active: [1] 5850 nM | [2] 465 nM | [4] 18500 nM | [8] 1310 nM | [9] 3690 nM | [10] 2330 nM | [5] 1310 nM | [6] 657 nM | [11] 5260 nM

S=C(SSC(=S)N1CCCCC1)N1CCCCC1
inactive: [4] | [11] | [7]
active: [2] 2610 nM | [9] 329 nM

CC1=C(O)C(=O)C=C2C1=CC=C1[C@@]2(C)CC[C@@]2(C)[C@@H]3C[C@](C)(C(=O)O)CC[C@]3(C)CC[C@]12C
active: [1] 4650 nM | [2] 1310 nM | [3] 2330 nM | [4] 4140 nM | [8] 928 nM | [9] 1470 nM | [10] 1170 nM | [5] 3290 nM | [6] 2610 nM | [11] 2960 nM
inactive: Furin (Homo sapiens)

CC(=O)[O][Hg][c]1ccccc1
active: [1] 2330 nM | [2] 827 nM | [3] 4140 nM | [4] 13100 nM | [5] 1170 nM | [6] 5850 nM | [11] 2640 nM

CC(C)N[C@@H]1CCn2c(=O)[nH]c3cccc(c32)[C@@H]1O
inactive: [1] | [3] | [4] | [8] | [9] | [10] | [5] | [6] | [11] | [7]

CC(C)[C@]12O[C@@H]1[C@@H]1O[C@]13[C@]1(O[C@H]1C[C@@H]1C4=C(CC[C@@]13C)C(=O)OC4)[C@H]2O
inactive: [4] | [7]
active: [1] 36.9 nM | [2] 73.7 nM | [3] 32.9 nM | [8] 73.7 nM | [9] 26.1 nM | [10] 52.2 nM | [5] 46.5 nM | [6] 104 nM | [11] 148 nM

Cc1ccccc1-n1c(Cn2cnc3c(N)ncnc32)nc2cccc(C)c2c1=O
inactive: [1] | [2] | [4] | [8] | [9] | [10] | [5] | [6] | [11] | [15] | [16]
